SENP8 block-1: SENP8 (human) protease inhibition; inhibition, % at 20 µM; recombinant SENP8, Nedd8 substrate fluorescence; 360,000 tested, 0.64% active; in the data active = inhibition mostly above about 40%, no sharp cut-off; inactive = mostly below about 27%
SENP8 block-2: inhibitors of human SENP8 protease; purified SENP8, Z-RLRGG-aminoluciferin cleavage, luminescence; inhibition, % at 10 µM; 330,000 tested, 1.2% active; in the data active = inhibition above about 50%
SENP6 block: SENP6 protease inhibition; Recombinant SENP6 catalytic domain, aminoluciferin luminescence; 330,000 tested, 1.8% active; inhibition, % at 10 µM;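 active = inhibition above about 50% at the single tested dose, limit read from the data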;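 also: plate controls were DMSO wells with enzyme for no effect and DMSO wells lacking enzyme for full effect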
Target sequence (Q9GZR1 628-1112 limits assumed): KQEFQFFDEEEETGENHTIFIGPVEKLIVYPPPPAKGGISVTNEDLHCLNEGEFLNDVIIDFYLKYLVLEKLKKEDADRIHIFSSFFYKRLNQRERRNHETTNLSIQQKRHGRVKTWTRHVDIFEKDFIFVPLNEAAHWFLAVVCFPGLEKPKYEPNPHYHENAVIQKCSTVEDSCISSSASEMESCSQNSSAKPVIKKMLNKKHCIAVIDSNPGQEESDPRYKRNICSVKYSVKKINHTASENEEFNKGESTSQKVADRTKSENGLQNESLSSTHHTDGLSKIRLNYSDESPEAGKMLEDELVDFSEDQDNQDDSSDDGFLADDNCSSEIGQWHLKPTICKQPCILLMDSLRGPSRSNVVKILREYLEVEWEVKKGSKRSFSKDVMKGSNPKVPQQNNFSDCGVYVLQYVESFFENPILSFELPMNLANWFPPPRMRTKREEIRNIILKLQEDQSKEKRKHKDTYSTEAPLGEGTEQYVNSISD
PPC-1+TRAIL kill: PPC-1 cancer cell killing with TRAIL present | cell killing (% activity), % at 4 µM or 5 µM | PPC-1 cells + TRAIL, ATPLite viability luminescence | AID 1443 | 220,000 tested, 0.41% active;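 active = cell killing above 50% in the first pass at 4 µM, then a duplicate retest at 5 µM averaging 50% or more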;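 also: plate controls were cells with TRAIL plus DMSO for no effect and medium-only wells lacking cells for full effect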
SENP7 block: inhibitors of human SENP7 protease. Q9BQF6. recombinant SENP7, Z-RLRGG-aminoluciferin luminescence, 40 min. inhibition, % at 5 µM. 330,000 tested, 1.5% active;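 active = inhibition above about 50% at the single test dose, limit read from the data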;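 also: plate controls were DMSO with enzyme for no effect and no enzyme buffer wells for full effect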
C8 TRAIL sens: caspase-8 TRAIL sensitization; 360,000 tested, 1% active; NB7+C8 cells + TRAIL, ATPlite viability luminescence; inhibition (viability loss, TRAIL sensitization), % at 10 µM;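 active = compounds causing at least 50% loss of cell viability in the single-dose screen, relative to plate controls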
SENP8 conf: confirmation of human SENP8 protease inhibitors; shares compounds with SENP7 block; Recombinant SENP8, Z-RLRGG-aminoluciferin luminescence, 60 min; 6,200 tested, 40% active; inhibition, % at 12.5 µM;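 active = mean inhibition across replicates above about 50%, limit read from the data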
SENP6 confirm: human SENP6 inhibition, confirmed. shares compounds with SENP7 block. recombinant SENP6, Z-RLRGG-aminoluciferin luminescence. inhibition, % at 12.5 µM. 6,200 tested, 58% active. AID 488915
SENP7 confirm: confirmation of human SENP7 protease inhibitors. shares compounds with SENP7 block. recombinant SENP7, Z-RLRGG-aminoluciferin luminescence, 40 min. inhibition, % at 12.5 µM. 6,200 tested, 69% active
Casp3 select: inhibits human caspase-3 in SENP selectivity test. purified caspase-3, Z-DEVD-aminoluciferin luminescence, 60 min. AID 488918. inhibition, % at 12.5 µM. 6,200 tested, 60% active. shares compounds with SENP7 block;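 active = mean inhibition above about 50%, limit read from the data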;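 also: plate controls were enzyme with DMSO for no effect and wells without caspase-3 for full effect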
Luc interf: counter-screen for SENP inhibitors: luminescence interference | shares compounds with SENP7 block | Pre-incubated SENP8/Z-RLRGG-aminoluciferin, luciferase luminescence interference | inhibition, % at 12.5 µM | 6,200 tested, 39% active | AID 488919;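 active = mean inhibition above about 50% when retested at one dose, limit read from the data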;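 also: plate controls were DMSO wells with completed reaction for no effect and substrate without enzyme for full effect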
The depositor's hits bear a star. Hits are enriched below; roughly 3% of the tested compounds scored in any of these assays.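 The calls were made as follows, unless noted: active = mean inhibition above about 50% in the one-dose retest (limit read from the data); inactive = the rest.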

Results for COc1ccc(-n2ncc3c(N4CCCCC4)ncnc32)cc1 ?
SENP8 block-1: -351; SENP8 block-2: 93*; SENP6 block: 96*; SENP7 block: 98*; C8 TRAIL sens: 89*; SENP8 conf: 95*; SENP6 confirm: 98*; SENP7 confirm: 103*; Casp3 select: 96*; Luc interf: 95*

How did COc1ccc(C(=O)Nc2ccc3ccccc3n2)c(OC)c1OC do in these assays?
SENP8 block-1: -37; SENP8 block-2: 66*; SENP6 block: 82*; SENP7 block: 86*; C8 TRAIL sens: 83*; SENP8 conf: 58*; SENP6 confirm: 46; SENP7 confirm: 57*; Casp3 select: 45; Luc interf: 5

Results for CC1(C2CC(=O)c3c(O)ccc(O)c3C2)OCCO1 (centres undefined) ?
SENP8 block-1: 25; C8 TRAIL sens: 3

How did CCN1C(=O)c2cccc3c(S(=O)(=O)Nc4ncccc4C)ccc1c23 do in these assays?
SENP8 block-1: -300; SENP8 block-2: -5; SENP6 block: 5; PPC-1+TRAIL kill: 28; SENP7 block: 64*; C8 TRAIL sens: 21; SENP8 conf: -24; SENP6 confirm: -15; SENP7 confirm: -13; Casp3 select: -11; Luc interf: -6

How did CCCCCCCCn1c2c(c(=N)c3ccccc31)CCC2 do in these assays?
SENP8 block-1: -56; SENP8 block-2: -10; SENP6 block: -13; SENP7 block: 0; C8 TRAIL sens: 39

How did COc1cc(NC(=O)c2cc3sccc3n2C)cc(OC)c1 do in these assays?
SENP8 block-1: -10; SENP8 block-2: 50*; SENP6 block: 64*; PPC-1+TRAIL kill: -4; SENP7 block: 66*; C8 TRAIL sens: 4; SENP8 conf: 6; SENP6 confirm: 60*; SENP7 confirm: 84*; Casp3 select: 40; Luc interf: 65*

How did Nc1cc(Cl)nc(N/N=C/c2c(O)ccc3ccccc23)n1 do in these assays?
SENP8 block-1: -20; SENP8 block-2: 32; SENP6 block: 58*; PPC-1+TRAIL kill: 16; SENP7 block: 38; C8 TRAIL sens: 34; SENP8 conf: 37; SENP6 confirm: 47; SENP7 confirm: 84*; Casp3 select: 25; Luc interf: 13

What do the screens show for `COc1cccc(-c2cn3nc(C)c(C)nc3n2)c1`?
SENP8 block-1: inactive; SENP8 block-2: 60*; SENP6 block: 83*; PPC-1+TRAIL kill: 18; SENP7 block: -3; C8 TRAIL sens: 13; SENP8 conf: 90*; SENP6 confirm: 93*; SENP7 confirm: 101*; Casp3 select: 97*; Luc interf: 61*

How did CC(=N)c1c(O)cc(C)oc1=O do in these assays?
SENP8 block-1: 14; C8 TRAIL sens: -3

Results for Cc1ccc2nc(-c3ccc(NC(=S)NC(=O)CC(C)C)cc3)sc2c1 ?
SENP8 block-1: -296; SENP8 block-2: 4; SENP6 block: 5; PPC-1+TRAIL kill: -14; SENP7 block: 6; C8 TRAIL sens: 9

How did COc1cccc(NC(=O)C2CCOC2=O)c1 (centres undefined) do in these assays?
SENP8 block-1: 19; SENP8 block-2: -10; SENP6 block: -30; SENP7 block: -4; C8 TRAIL sens: -16

Results for CCOC(=O)Nc1ccc(NCc2ccc(F)cc2)nc1N ?
SENP8 block-1: -384; SENP8 block-2: 58*; SENP6 block: 68*; SENP7 block: 47; C8 TRAIL sens: 3; SENP8 conf: 8; SENP6 confirm: 36; SENP7 confirm: 16; Casp3 select: 4; Luc interf: 2

How did NC(=O)c1ccccc1NC(=O)c1ccc2ccccc2c1 do in these assays?
SENP8 block-1: 0; SENP8 block-2: 79*; SENP6 block: 96*; SENP7 block: 90*; C8 TRAIL sens: 59*; SENP8 conf: 51*; SENP6 confirm: 82*; SENP7 confirm: 98*; Casp3 select: 81*; Luc interf: 59*

What do the screens show for `C/C(=N\NC(=O)c1cccnc1)c1ccc(Br)cc1`?
SENP8 block-1: 5; SENP8 block-2: 4; SENP6 block: -3; SENP7 block: 6; C8 TRAIL sens: -2

What do the screens show for `Cc1ccc(S(=O)(=O)N/N=C/c2ccc(OCC(=O)Nc3ccccc3Cl)cc2)cc1`?
SENP8 block-1: 13; SENP8 block-2: -6; SENP6 block: -13; PPC-1+TRAIL kill: 23; SENP7 block: 0; C8 TRAIL sens: -21

What do the screens show for `Cc1csc(C(C#N)C(=O)c2cc3ccccc3o2)n1` (centres undefined)?
SENP8 block-1: 14; SENP8 block-2: 54*; SENP6 block: 59*; PPC-1+TRAIL kill: 34; SENP7 block: 14; C8 TRAIL sens: 59*; SENP8 conf: 31; SENP6 confirm: 73*; SENP7 confirm: 86*; Casp3 select: 79*; Luc interf: 46

What do the screens show for `O=C(/C=C/Nc1ccc(Oc2ccccc2Cl)cc1)c1ccco1`?
SENP8 block-1: -274; SENP8 block-2: 29; SENP6 block: 45; PPC-1+TRAIL kill: 29; SENP7 block: 24; C8 TRAIL sens: -11

How did COc1cccc(/C=C/c2ccc3cccc(O)c3n2)c1OC do in these assays?
SENP8 block-1: -57; SENP8 block-2: 42; SENP6 block: 58*; SENP7 block: 36; C8 TRAIL sens: 36; SENP8 conf: 52*; SENP6 confirm: 40; SENP7 confirm: 89*; Casp3 select: 52*; Luc interf: 30

What do the screens show for `COc1ccc(C(=O)Nc2ccccc2C(=O)N/N=C/c2cccc3ccccc23)cc1`?
SENP8 block-1: -30; SENP8 block-2: 4; SENP6 block: 60*; PPC-1+TRAIL kill: 90*; SENP7 block: 63*; C8 TRAIL sens: 95*; SENP8 conf: -11; SENP6 confirm: 22; SENP7 confirm: 42; Casp3 select: 45; Luc interf: 2

Assay outcomes (PubChem)
